The source of these data is PubChem BioAssay (NCATS).

Molecules are shown by their SMILES. Results filed as inconclusive are left out. Entries that show only a call come without a potency. Active and inactive are the calls of the source. Calls come from the whole dose curve; as a rule, active = well fitted inhibition curve with a large enough effect; inconclusive = small, poorly fitted or top-dose-only effect; inactive = flat fitted curve, though single readings scatter.

In the experiment the target is Aldehyde dehydrogenase, mitochondrial (Homo sapiens) (UniProt P05091). As to the kind of experiment: qHTS for Inhibitors of the Aldehyde Dehydrogenase Family (ALDH2) Primary screen (AID 2061308). Note: nearly all actives have a fitted effect of over 55% in size. Conditions: ALDH2 enzyme inhibition qHTS, 1536-well; series mostly up to 56 µM.
`O=C(NC(c1ccco1)c1cc(Cl)c2cccnc2c1O)c1cccs1` (stereo not given): the Potency result was “inactive”.

For `CN1CCN(c2ccc(Nc3c4ccccc4nc4ccccc34)cc2)CC1`, the Potency result was “inactive”. As for `COc1ccc(C2Nc3ccccc3C(=O)N2Cc2ccccc2)cc1OCc1ccc(NC(C)=O)cc1` (stereo not given), the entry is “inactive”; as for `c1ccc2[nH]c(-c3ccc(NCc4ccc5c(c4)OCCO5)cc3)nc2c1`, “inactive”.

Regarding `CN(C)c1cnc2c(O)ccc([S+](=O)([O-])Nc3ccccc3F)c2c1`, the Potency entry is “inactive”. The value for `COc1ccc(OC)c(NC(=O)c2ccccc2OC(C)=O)c1` was “inactive”; that for `COc1cccc(CNc2ccc(S(=O)(=O)Nc3ccccn3)cc2)c1O` was “inactive”. The value for `CN(C)C1CCN(Cc2cc(COCc3ccccc3)c3cccnc3c2O)C1` (stereo not given) was “inactive”; that for `CC(C)(C)OC(=O)N1CCN(c2ccc(NCc3ccoc3-c3ccc(C#N)cc3)cc2)CC1` was “inactive”.

Take `O=C(O)c1ccc(-c2noc(-c3ccc(C(F)(F)F)cc3)n2)cc1`: the Potency result is “inactive”. For the compound `COc1ccc(-c2nc(-c3ccc(C(=O)O)cc3)no2)cc1`, the Potency result is “inactive”. For `CN(C)CCN(Cc1ccc(-c2ccc(CNCCc3ccccc3)cc2)cc1)C(=O)CCC1CCCC1`, the Potency entry was “inactive”. The value for `O=C(Nc1cncc(-c2ccncc2)c1)c1cccs1` was “inactive”. The value for `O=C(Nc1nnc(-c2ccncc2)s1)Nc1ccc(Cl)c2ccccc12` was “inactive”; that for `CC1=CC2=C(C)C(=O)[C@](C)(O)[C@H](O)C2=CO1` was “inactive”; that for `COc1ccc(C(=O)NC(c2ccco2)c2cc(Cl)c3cccnc3c2O)cc1` (stereo not given) was “inactive”.

For the compound `NC(Cc1c[nH]c2ccc(O)cc12)C(=O)O` (stereo not given), the Potency entry was “inactive”. The value for `CC(=O)c1ccc(N2CCN(C(=O)c3ccc4c(c3)CCC(=O)N4)CC2)cc1` was “inactive”; that for `C=C1CCC2C(C)(CO[C@@H]3O[C@H](CO)[C@@H](O)[C@H](O)[C@H]3O)C(O)CCC2(C)C1C(=O)CC1=CCOC1=O` (stereo not given in full) was “inactive”; that for `COc1cc(OC)c(C(CC(=O)N2CC(C)CC(C)C2)c2ccc3c(c2)OCO3)c(OC)c1` (stereo not given) was “inactive”.

As for `COc1ccc(O)c(-c2nc3ccccc3c(=O)n2Cc2ccccc2)c1`, the Potency entry is “inactive”. As for `C/C(=C\c1ccccc1)C1Nc2cccc3cccc(c23)N1`, the entry is “inactive”; as for `CCCn1c(-c2ccc(F)cc2)nc2c(N3CCN(CCn4ccnc4)CC3)nc(C)nc21`, “inactive”; as for `O=C(Nc1ccccc1C(=O)O)c1ccccc1`, “inactive”. As for `Fc1ccccc1-c1nc(-c2ccccc2)no1`, the entry is “inactive”. Turning to `Cn1c2cc(Br)sc2c2cnn(Cc3c(F)cccc3Cl)c(=O)c21`, the Potency entry is “inactive”.

As for `COc1ccc2nc(-c3cccc(NC(C)=O)c3)sc2c1`, the Potency result is “inactive”. The value for `O=C(O)c1cccc(-c2noc(-c3ccccc3C(F)(F)F)n2)c1` was “inactive”; that for `C/C(=C\c1ccc(F)cc1)C1Nc2cccc3cccc(c23)N1` was “inactive”. As for `COc1ccc(C(=O)OC2C3C=COC(OC4OC(CO)C(O)C(O)C4O)C3C3(CO)OC23)cc1OC` (stereo not given), the entry is “inactive”; as for `c1cc2c3c(cccc3c1)NC(c1ccc3c(c1)OCO3)N2`, “inactive”; as for `Cc1ccnc(NC(=S)N2CCCC(Nc3cccc(C(F)(F)F)c3)C2)c1` (stereo not given), “inactive”. As for `C=C1CC[C@@H](O)[C@]2(C)CC[C@H]3C(=C)C(=O)O[C@@H]3[C@@H]12`, the entry is “inactive”; as for `CC(C)c1ccccc1-c1nccc(NCc2ccc(-c3cccnc3)cc2)n1`, “inactive”; as for `Cc1ccc(-c2cc(C(=O)Nc3ccccn3)c3ccccc3n2)cc1C`, “inactive”. For `CC(=O)NC(c1cc(Cl)c2ccccc2c1O)C1CC1` (stereo not given), the Potency entry is “inactive”. The value for `COc1cccc(Nc2ccc(N3CCN(C(C)=O)CC3)cc2)c1OC` was “inactive”. The value for `N#Cc1ccc(S(=O)(=O)Nc2cnccc2C(=O)Nc2nc(-c3ccccc3)cs2)cc1` was “inactive”; that for `O=C(O)c1ccc(-c2noc(-c3ccccc3Cl)n2)cc1` was “inactive”; that for `O=C1CCc2cc(S(=O)(=O)Nc3ccccc3-c3ccccc3)ccc2N1` was “inactive”.
